The text below walks through data of PubChem BioAssay.

The nature of test [1]: small molecules captured by biotinylated probe aFSTL3 – biochemical, small-molecule microarray, fluorescence 635/667, stem cell growth factor project, primary screen (AID 1064).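 Also: measures binding of the biotinylated anti-FSTL3 antibody to printed compounds.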 The note with it: higher = more signal.
The nature of test [2]: binders from COS7 lysate, DM2A8 probe, primary screen, torsin A project, cell lysate, small-molecule microarray, fluorescence 635/667 (AID 1065). The note with it: higher = more signal, COS7 lysate expressing mutant human TOR1A.
The nature of test [3]: small molecules captured by biotinylated probe aFGF2 – biochemical, small-molecule microarray, fluorescence 635/667, stem cell growth factor project, primary screen (AID 1067).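 Also: measures binding of biotinylated aFGF2 protein to printed compounds on slides; z-score merges feature fluorescence and signal-to-noise across triplicate slides.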 The note with it: higher = more signal.
Test [4] in a line: small molecules captured by biotinylated probe aFGF10 – biochemical, small-molecule microarray, fluorescence 635/667, stem cell growth factor project, primary screen (AID 1071).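 Also: score merges 667 nm spot intensity and signal to noise from triplicate slides.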 The note with it: higher = more signal.
Test [5] addresses Neurogenic locus notch homolog protein 2 (Homo sapiens) (UniProt Q04721). The experiment in a line: small molecules binding Notch2 protein – biochemical, small-molecule microarray, 635 nm fluorescence, stem cell growth factors, primary screen (AID 1073). The note with it: higher = more signal.
The target in test [6] is Pro-neuregulin-1, membrane-bound isoform (Homo sapiens) (UniProt Q02297). The test can be described thus: small molecules binding neuregulin-1 protein – biochemical, small-molecule microarray, fluorescence 635/667, psychiatric disease protein project, primary screen (AID 1075).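 Also: score combines 667 nm spot fluorescence with signal to noise.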 The note with it: NRG1 binding, 635 nm fluorescence, higher = more signal.
Chain of Pro-neuregulin-1, membrane-bound isoform (Homo sapiens) (Q02297 whole entry, looked up, the tested form may be a part, canonical isoform): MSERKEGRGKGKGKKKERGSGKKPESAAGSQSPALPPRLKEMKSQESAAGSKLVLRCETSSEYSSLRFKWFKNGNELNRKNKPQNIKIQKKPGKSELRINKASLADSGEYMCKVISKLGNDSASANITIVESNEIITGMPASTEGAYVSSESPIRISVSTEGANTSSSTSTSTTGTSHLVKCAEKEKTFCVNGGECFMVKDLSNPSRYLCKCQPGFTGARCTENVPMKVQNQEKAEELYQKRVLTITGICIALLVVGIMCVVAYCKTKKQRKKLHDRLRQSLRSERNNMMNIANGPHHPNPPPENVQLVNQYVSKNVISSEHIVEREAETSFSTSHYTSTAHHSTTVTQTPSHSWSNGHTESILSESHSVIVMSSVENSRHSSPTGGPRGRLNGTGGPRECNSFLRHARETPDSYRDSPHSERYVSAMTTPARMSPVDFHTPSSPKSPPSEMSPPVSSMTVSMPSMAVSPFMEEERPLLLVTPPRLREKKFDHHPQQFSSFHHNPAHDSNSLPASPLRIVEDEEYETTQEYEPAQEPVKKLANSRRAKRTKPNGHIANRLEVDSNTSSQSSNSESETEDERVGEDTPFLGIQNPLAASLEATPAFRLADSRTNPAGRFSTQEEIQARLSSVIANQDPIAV
Test [7] deals with Neuregulin-1 EGF-like domain. The experiment in a line: small molecules binding NRG1 EGF domain – biochemical, small-molecule microarray, 635 nm fluorescence, primary screen (AID 1081).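 Also: binding of the protein to compounds printed on small-molecule microarray slides.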 The note with it: higher = more signal.
Test [8] is described as follows: FRG1 expression reporter modulators in myotubes – cell-based, C2C12 myotubes, firefly/Renilla luciferase, luminescence, FRG1 inhibition for FSHD, primary screen (AID 1084). The note with it: FRG1 promoter luciferase, higher = more signal, called active from +8 up or from −8 down.
Test [9] in a line: small molecules captured by biotinylated probe aFST – biochemical, small-molecule microarray, fluorescence 635/667, stem cell growth factor project, primary screen (AID 1086).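 Also: score merges 667 nm fluorescence with signal-to-noise of each printed compound spot.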 The note with it: higher = more signal.
Test [10] can be described thus: binders of probe aHhip on microarray, primary screen, stem cell growth factor project, biochemical, small-molecule microarray, fluorescence 635/667 (AID 1087).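 Also: score merges spot fluorescence at 667nm with spot signal to noise ratio.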 The note with it: higher = more signal.
The test system of test [11] is PRMT1 (protein arginine N-methyltransferase 1). The experiment in a line: small molecules binding arginine methyltransferase PRMT1 – biochemical, small-molecule microarray, 635 nm fluorescence, primary screen (AID 1088).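 Also: binding of Prmt1 protein to compounds spotted on small-molecule microarray slides.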 The note with it: higher = more signal.
A short description of test [12]: growth effects on S. cerevisiae YJM789 – YJM789 clinical isolate, OD600, 24 h, basal, primary screen (AID 1089).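 Also: growth of clinical yeast isolate S. cerevisiae YJM 789 seeded 1000 cells per well; test concentration not given here.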 The note with it: higher = more signal, called active from +8 up or from −8 down.
A short description of test [13]: S. pombe growth modifiers, basal conditions – strain 972, OD600, 24 h, no modulator, primary screen (AID 1090).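 Also: basal condition with compound alone and no growth modifier present; test concentration not given here.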 The note with it: S. pombe 972 growth, higher = more signal, called active from +8 up or from −8 down.
The nature of test [14]: budding yeast growth modifiers under rapamycin – strain BY4716, OD600, 96 h, primary screen (AID 1091). Also: test concentration not given here. The note with it: S. cerevisiae BY4716 + rapamycin, higher = more signal, called active from +8 up or from −8 down.
Test [15] deals with Torsin-1A-interacting protein 2 (Homo sapiens) (UniProt Q8NFQ8). The test can be described thus: small molecules binding lysate-expressed LULL1 – cell lysate, human LULL1 lysate, 635/667 nm fluorescence, primary screen (AID 1092).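 Also: probe is lysate of COS7 cells overexpressing human LULL1; score merges per-feature 667 nm fluorescence with signal-to-noise.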 The note with it: small-molecule microarray, hLULL1 lysate binding, 635 nm fluorescence; higher = more signal.
Chain of Torsin-1A-interacting protein 2 (Homo sapiens) (Q8NFQ8 whole entry, looked up): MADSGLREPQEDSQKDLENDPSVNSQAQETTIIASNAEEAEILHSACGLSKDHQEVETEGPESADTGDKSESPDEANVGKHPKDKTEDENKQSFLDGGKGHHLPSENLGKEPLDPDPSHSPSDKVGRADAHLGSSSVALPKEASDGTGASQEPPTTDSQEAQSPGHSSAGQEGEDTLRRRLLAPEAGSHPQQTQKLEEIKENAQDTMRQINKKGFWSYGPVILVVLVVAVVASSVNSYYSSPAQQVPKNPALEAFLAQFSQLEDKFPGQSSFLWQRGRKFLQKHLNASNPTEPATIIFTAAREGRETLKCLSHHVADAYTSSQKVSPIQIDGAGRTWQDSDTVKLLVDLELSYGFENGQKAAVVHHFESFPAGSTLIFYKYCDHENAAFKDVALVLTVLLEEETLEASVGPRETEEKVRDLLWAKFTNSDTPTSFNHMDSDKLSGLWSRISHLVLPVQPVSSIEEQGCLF
Test [16] is described as follows: optical density change of DRC41 E. coli – strain DRC41, OD650, 24 h, E. coli filamentation project, primary screen (AID 1093).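 Also: MC1000 strain lacking acrAB efflux and sulA so SOS filamentation is blocked; test concentration not given here.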 The note with it: E. coli DRC41 growth, higher = more signal, called active from +8 up or from −8 down.
The nature of test [17]: probe aLefty2 binding to arrayed compounds – biochemical, biotinylated probe, 635/667 nm fluorescence, primary screen (AID 1094).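 Also: score merges spot fluorescence near 667 nm with spot signal-to-noise ratio.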 The note with it: small-molecule microarray, higher = more signal.
The subject of test [18] is Noggin (protein binding on small-molecule microarray). The test can be described thus: small molecules binding Noggin protein – biochemical, 635/667 nm fluorescence, primary screen (AID 1095).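 Also: score merges 667 nm feature fluorescence with signal to noise over triplicate slides.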 The note with it: 635 nm fluorescence, higher = more signal.
The target of test [19] is Neurogenic locus notch homolog protein 3 (Homo sapiens) (UniProt Q9UM47). The experiment in a line: small molecules binding NOTCH3 protein – biochemical, 635/667 nm fluorescence, primary screen (AID 1096). The note with it: small-molecule microarray, 635 nm fluorescence, higher = more signal.
Chain of Neurogenic locus notch homolog protein 3 (Homo sapiens) (Q9UM47 whole entry, looked up): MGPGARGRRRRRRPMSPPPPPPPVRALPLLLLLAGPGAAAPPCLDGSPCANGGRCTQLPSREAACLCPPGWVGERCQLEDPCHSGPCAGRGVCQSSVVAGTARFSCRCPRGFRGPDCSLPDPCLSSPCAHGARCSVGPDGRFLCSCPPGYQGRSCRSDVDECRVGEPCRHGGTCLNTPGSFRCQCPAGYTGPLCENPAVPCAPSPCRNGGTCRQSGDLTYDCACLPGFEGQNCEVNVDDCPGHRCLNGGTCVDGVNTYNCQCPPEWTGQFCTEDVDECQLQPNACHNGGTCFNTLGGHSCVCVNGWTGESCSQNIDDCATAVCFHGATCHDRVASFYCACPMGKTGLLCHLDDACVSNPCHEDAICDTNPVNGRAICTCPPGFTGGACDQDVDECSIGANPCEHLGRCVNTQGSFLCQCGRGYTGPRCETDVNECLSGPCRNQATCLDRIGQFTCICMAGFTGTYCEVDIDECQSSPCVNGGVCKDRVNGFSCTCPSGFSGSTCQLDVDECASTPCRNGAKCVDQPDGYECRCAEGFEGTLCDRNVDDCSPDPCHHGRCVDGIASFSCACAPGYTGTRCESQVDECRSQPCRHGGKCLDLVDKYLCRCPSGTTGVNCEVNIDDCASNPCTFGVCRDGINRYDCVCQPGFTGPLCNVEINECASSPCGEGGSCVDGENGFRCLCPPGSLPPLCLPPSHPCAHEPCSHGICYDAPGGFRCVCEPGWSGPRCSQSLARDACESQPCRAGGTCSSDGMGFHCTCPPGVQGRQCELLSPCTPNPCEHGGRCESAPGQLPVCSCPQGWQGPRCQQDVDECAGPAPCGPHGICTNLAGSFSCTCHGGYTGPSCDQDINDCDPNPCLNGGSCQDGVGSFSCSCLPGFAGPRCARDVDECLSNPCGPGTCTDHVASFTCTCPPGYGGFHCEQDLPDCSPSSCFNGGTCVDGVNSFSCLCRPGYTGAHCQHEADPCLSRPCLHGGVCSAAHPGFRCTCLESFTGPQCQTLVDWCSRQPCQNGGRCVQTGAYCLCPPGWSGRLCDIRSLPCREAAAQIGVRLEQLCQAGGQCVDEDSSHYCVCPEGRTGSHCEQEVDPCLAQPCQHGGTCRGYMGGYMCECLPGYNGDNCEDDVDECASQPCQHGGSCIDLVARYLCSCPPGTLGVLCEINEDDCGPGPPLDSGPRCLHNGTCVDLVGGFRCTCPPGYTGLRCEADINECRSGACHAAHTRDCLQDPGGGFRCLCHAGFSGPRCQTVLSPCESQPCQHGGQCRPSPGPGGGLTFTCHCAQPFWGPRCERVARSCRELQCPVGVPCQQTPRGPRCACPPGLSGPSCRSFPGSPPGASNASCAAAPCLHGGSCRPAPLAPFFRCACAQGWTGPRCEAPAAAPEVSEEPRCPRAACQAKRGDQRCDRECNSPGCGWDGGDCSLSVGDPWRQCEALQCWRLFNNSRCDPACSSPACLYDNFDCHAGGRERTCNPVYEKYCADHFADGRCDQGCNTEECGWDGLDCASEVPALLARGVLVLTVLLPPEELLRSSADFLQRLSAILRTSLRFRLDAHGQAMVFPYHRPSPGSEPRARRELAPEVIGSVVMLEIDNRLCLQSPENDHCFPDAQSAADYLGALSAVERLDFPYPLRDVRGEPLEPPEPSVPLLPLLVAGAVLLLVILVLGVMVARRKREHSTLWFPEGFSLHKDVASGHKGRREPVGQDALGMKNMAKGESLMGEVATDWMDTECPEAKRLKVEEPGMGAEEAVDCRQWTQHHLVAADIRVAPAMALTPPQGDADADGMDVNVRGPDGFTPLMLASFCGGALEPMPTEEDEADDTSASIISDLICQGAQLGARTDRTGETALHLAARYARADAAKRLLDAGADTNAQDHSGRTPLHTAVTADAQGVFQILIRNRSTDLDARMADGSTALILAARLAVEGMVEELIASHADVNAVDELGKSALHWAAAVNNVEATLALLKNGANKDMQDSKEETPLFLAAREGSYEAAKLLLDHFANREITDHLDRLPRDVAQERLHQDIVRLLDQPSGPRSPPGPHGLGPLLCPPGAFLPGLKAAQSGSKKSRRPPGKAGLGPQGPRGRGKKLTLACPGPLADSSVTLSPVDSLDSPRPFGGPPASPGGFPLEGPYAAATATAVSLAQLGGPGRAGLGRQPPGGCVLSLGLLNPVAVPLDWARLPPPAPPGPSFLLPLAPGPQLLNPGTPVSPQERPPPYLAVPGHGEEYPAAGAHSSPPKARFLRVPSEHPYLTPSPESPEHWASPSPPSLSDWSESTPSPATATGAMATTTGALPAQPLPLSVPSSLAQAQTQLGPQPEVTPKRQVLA
Test [20] in a line: probe aEGFR binding to arrayed compounds – biochemical, biotinylated probe, 635/667 nm fluorescence, primary screen (AID 1097).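 Also: probe is a biotinylated anti-EGFR antibody binding compounds printed on slides; score combines fluorescence near 667 nm and signal to noise of each spot.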 The note with it: small-molecule microarray, higher = more signal.

Molecules are shown by their SMILES. Activity calls are given as the source filed them.

For `CC(C)(C)OC(=O)CC[C@]1(C(=O)NCc2ccccc2)N=C(c2ccc(OCCCO)cc2)O[C@H]1c1ccccc1N=[N+]=[N-]`, the composite z-score turned out to be 1.4 in test [1]; 1.11 in test [2]; 0.231 in test [3]; 0.907 in test [4]; 1.65 in [5]; 1.91 in [6]. For the same compound, the composite z-score was 1.26 in test [7]; 1.62 in test [9]; -0.248 in test [10]; 1.55 in [11]; 3.41 in [15]; 0.782 in test [17]. The composite z-score in test [18] is 1.69; in test [19], 1.02; in test [20] it was 0.593. Moreover, the z-score was 1.14 (inactive) in [8]; -0.182 (inactive) in test [12]; -0.654 (inactive) in [13]; 2.97 (inactive) in test [14]; 0.876 (inactive) in test [16].
For the compound `C=CCC(OC(C)=O)[C@@H]1[C@@H](N(Cc2ccc(-c3ccccc3)cc2)C(=O)c2ccc(-c3ccccc3)cc2)c2cc(OCCCO)ccc2N1C(=O)c1ccc(-c2ccccc2)cc1` (stereo not given in full), the composite z-score in test [1] was 0.54; in test [2] it was 0.054; in [3], 0.032; in test [4], -0.0598; in [5] it was -0.0106; in test [6], -0.333. For the same compound, the composite z-score in [7] was -0.864; in test [9] it was 0.214; in [10], -0.146; in [11] it was -0.655; in test [15], 0.399; in [17], 0.0525. In addition, the composite z-score in [18] is -0.846; in test [19] it was -0.83; in [20], -0.0981. For the same compound, the z-score was -0.0089 (inactive) in test [8]; -0.611 (inactive) in [12]; -0.811 (inactive) in [13]; 0.131 (inactive) in test [14]; 1.99 (inactive) in test [16].
On to `O=C1c2ccccc2C(=O)c2cc([C@H]3Oc4ccccc4S(=O)(=O)N4CCC[C@@H]34)ccc21`, for which the composite z-score in test [1] is 0.238; in [2], -0.845; in [3], -0.128; in [4], -0.639; in test [5], -1.09; in test [6] it was -0.926. For the same compound, the composite z-score is -1.64 in test [7]; -0.167 in test [9]; -0.353 in test [10]; -1.02 in [11]; -0.629 in test [15]; -0.276 in [17]. Further, the composite z-score in test [18] was -0.566; in [19], -0.259; in test [20] it was -0.196. In addition, the z-score in test [8] was -0.933 (inactive); in [12], -1.31 (inactive); in [13] it was -1.33 (inactive); in [14] it was -0.462 (inactive); in test [16] it was 2.81 (inactive).
For `[N-]=[N+]=Nc1ccccc1[C@H]1OC(c2ccc(OCCCO)cc2)=N[C@@]1(Cc1ccccc1)C(N)=O`, the composite z-score in [1] came out at 1.28; in test [2], 1.6; in test [3], 0.317; in [4], 0.988; in [5], 1.42; in test [6] it was 1.14. Also, the composite z-score in [7] amounted to 1.13; in test [9], 1.42; in test [10], 0.0053; in test [11] it was 1.55; in [15], 2.62; in test [17] it was 0.789. For the same compound, the results for the composite z-score in test [18], in [19] and in test [20] were 0.49, 1.09 and 0.441, respectively. Besides, the z-score in test [8] is -0.191 (inactive); in test [12], 2.87 (inactive); in test [13], -1.11 (inactive); in test [14], -0.321 (inactive); in [16], 1.6 (inactive).
In the case of `COc1ccc([Si](C)(C)[C@H]2[C@H](CC(=O)N(CCO)Cc3ccccc3)O[C@@]3(C(=O)N(Cc4cccc(N5C(=O)COc6ccccc65)c4)c4ccccc43)[C@@H]2C)cc1`, the composite z-score in test [1] was 1.54; in test [2], 0.347; in test [3], -0.106; in test [4] it was 0.585; in [5] it was 0.703; in test [6] it was 1.11. Further, the composite z-score in test [7] was 1.27; in test [9] it was -0.103; in test [10], 0.245; in [11], 1.44; in [15], 2.13; in test [17], -0.0846. For the same compound, the composite z-score was found to be 0.97 in test [18], 0.496 in [19] and 0.0927 in test [20]. Further, the z-score in test [8] is -1.84 (inactive); in test [12], 2.21 (inactive); in [13] it was 0.272 (inactive); in [14], 3.48 (inactive); in test [16], 2.09 (inactive).
